Among all 5,500 compounds or so, about 2,000 (36%) were called active. Not shown: some 18% with an inconclusive outcome. Rule as the data show it: active = normalized growth mostly below about 0.91 (no sharp cut-off); inconclusive = no clear call, values can overlap the other calls; inactive = mostly above about 0.92. The list shows a part of the results.
Assay: chemical genetic growth profiling, strain panel (AID 1159580);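 also: tested at 20 µM; growth read once vehicle control cultures reached saturation at 30 °C; 1 = growth at the plate median or of vehicle wells; lower values mean less growth of the strain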
Settings: S. cerevisiae deletion strains, growth OD

Measured: normalized growth

CC(=O)O[C@H]1CC[C@@]2(C)C(=CC(=O)C3C4CCC(C(C)CCCC(C)C)[C@@]4(C)CCC32)C1 (stereo not given in full)
inactive: locus YAL013W, strain DEP1, active compounds read low 1.01 | locus YAL021C, strain ccr4, active compounds read low 0.992 | locus YAL026C, strain drs2, active compounds read low 1.02 | locus YAL030W, strain snc1, active compounds read low 0.992 | locus YBL061C, strain skt5, active compounds read low 0.988 | locus YBR009C, strain hhf1, active compounds read low 1.01 | locus YBR021W, strain FUR4, active compounds read low 0.999 | locus YBR023C, strain chs3, active compounds read low 0.985 | locus YBR171W, strain sec66, active compounds read low 0.996 | locus YBR229C, strain ROT2, active compounds read low 1 | locus YBR231C, strain swc5, active compounds read low 1.02 | locus YBR279W, strain paf1, active compounds read low 0.996 | locus YCL011C, strain gbp2, active compounds read low 0.994 | locus YCL016C, strain dcc1, active compounds read low 0.99 | locus YCL029C, strain bik1, active compounds read low 0.986 | locus YCL061C, strain MRC1, active compounds read low 1 | locus YCL069W, strain vba3, active compounds read low 0.997 | locus YCR088W, strain abp1, active compounds read low 0.995 | locus YDL005C, strain med2, active compounds read low 0.971 | locus YDL035C, strain GPR1, active compounds read low 1.02 | locus YDL040C, strain nat1, active compounds read low 0.991 | locus YDL074C, strain BRE1, active compounds read low 1.04 | locus YDL101C, strain DUN1, active compounds read low 1 | locus YDL185W, strain tfp1, active compounds read low 1.02 | locus YDL192W, strain arf1, active compounds read low 1 | locus YDR001C, strain nth1, active compounds read low 0.99 | locus YDR069C, strain doa4, active compounds read low 0.992 | locus YDR101C, strain arx1, active compounds read low 1 | locus YDR137W, strain rgp1, active compounds read low 1.01 | locus YDR150W, strain NUM1, active compounds read low 0.998 | locus YDR159W, strain sac3, active compounds read low 1.01 | locus YDR162C, strain NBP2, active compounds read low 1.01 | locus YDR195W, strain ref2 0.977 | locus YDR297W, strain sur2, active compounds read low 0.995 | locus YDR318W, strain mcm21, active compounds read low 0.978 | locus YDR334W, strain swr1, active compounds read low 0.994 | locus YDR335W, strain msn5, active compounds read low 0.993 | locus YDR388W, active compounds read low 0.979 | locus YDR392W, strain spt3, active compounds read low 0.944 | locus YDR502C, strain sam2, active compounds read low 1 | locus YEL003W, strain gim4, active compounds read low 1.01 | locus YEL037C, strain rad23, active compounds read low 0.994 | locus YEL061C, strain CIN8 (second series), active compounds read low 0.995 | locus YEL061C, strain CIN8, active compounds read low 1 | locus YER015W, strain faa2, active compounds read low 0.996 | locus YER016W, strain bim1, active compounds read low 0.989 | locus YER110C, active compounds read low 0.982 | locus YER111C, strain swi4, active compounds read low 0.999 | locus YER155C, strain BEM2 (second series), active compounds read low 1.01 | locus YER155C, strain BEM2, active compounds read low 1.01 | locus YER167W, strain BCK2, active compounds read low 1.01 | locus YFR010W, strain ubp6, active compounds read low 1.01 | locus YGL078C, strain dbp3, active compounds read low 1.02 | locus YGL086W, strain mad1, active compounds read low 1.01 | locus YGL167C, strain pmr1, active compounds read low 0.993 | locus YGL173C, strain kem1, active compounds read low 0.978 | locus YGL227W, strain vid30, active compounds read low 0.984 | locus YGL240W, strain doc1, active compounds read low 1.01 | locus YGL248W, strain PDE1, active compounds read low 0.987 | locus YGL253W, strain hxk2, active compounds read low 0.993 | locus YGR135W, strain pre9, active compounds read low 0.984 | locus YGR252W, strain gcn5, active compounds read low 1.07 | locus YHR013C, strain ard1, active compounds read low 0.994 | locus YHR027C, strain rpn1, active compounds read low 0.994 | locus YHR030C, strain SLT2, active compounds read low 1 | locus YHR079C, strain IRE1 (second series), active compounds read low 0.991 | locus YHR094C, strain hxt1, active compounds read low 0.975 | locus YHR129C, strain ARP1, active compounds read low 0.999 | locus YHR142W, strain chs7, active compounds read low 0.979 | locus YHR200W, strain rpn10, active compounds read low 0.985 | locus YIL066C, strain RNR3, active compounds read low 1 | locus YIL073C, strain SPO22, active compounds read low 1.03 | locus YIL125W, strain kgd1, active compounds read low 1.01 | locus YIR030C, strain dcg1, active compounds read low 0.989 | locus YJL092W, strain hpr5, active compounds read low 0.99 | locus YJL095W, strain BCK1 (second series), active compounds read low 0.982 | locus YJL095W, strain BCK1, active compounds read low 1.01 | locus YJL115W, strain asf1, active compounds read low 0.981 | locus YJL129C, strain trk1, active compounds read low 0.989 | locus YJL134W, strain LCB3, active compounds read low 1.01 | locus YJL154C, strain vps35, active compounds read low 0.999 | locus YJL164C, strain tpk1, active compounds read low 1 | locus YJL166W, strain qcr8, active compounds read low 0.998 | locus YJL168C, strain set2, active compounds read low 0.976 | locus YJL187C, strain SWE1 (second series), active compounds read low 1.01
